Results: PubChem BioAssay AID2551 (National Center for Advancing Translational Sciences (NCATS), 2010)
The campaign covered roughly 310,000 compounds. About 17,000 (5.5%) were called active. Where a call stands in place of a potency, no number is given. Not shown: some 11% with an inconclusive outcome. Calls come from the whole dose curve; as a rule, active = well fitted inhibition curve with a large enough effect; inconclusive = small, poorly fitted or top-dose-only effect, or effect the other way; inactive = no such curve, though single readings can be large or run the other way. This excerpt belongs to a sample that is enriched for actives.

biological target: Nuclear receptor ROR-gamma (Mus musculus) (UniProt P51450); assay: qHTS for inhibitors of ROR gamma transcriptional activity; settings: Drosophila S2 Gal4-RORgamma UAS-luciferase reporter, 20 h; series mostly up to 53.6 µM; note: nearly all actives have a fitted effect of over 60% in size
Sequence (P51450 whole entry, looked up, the tested form may be a part): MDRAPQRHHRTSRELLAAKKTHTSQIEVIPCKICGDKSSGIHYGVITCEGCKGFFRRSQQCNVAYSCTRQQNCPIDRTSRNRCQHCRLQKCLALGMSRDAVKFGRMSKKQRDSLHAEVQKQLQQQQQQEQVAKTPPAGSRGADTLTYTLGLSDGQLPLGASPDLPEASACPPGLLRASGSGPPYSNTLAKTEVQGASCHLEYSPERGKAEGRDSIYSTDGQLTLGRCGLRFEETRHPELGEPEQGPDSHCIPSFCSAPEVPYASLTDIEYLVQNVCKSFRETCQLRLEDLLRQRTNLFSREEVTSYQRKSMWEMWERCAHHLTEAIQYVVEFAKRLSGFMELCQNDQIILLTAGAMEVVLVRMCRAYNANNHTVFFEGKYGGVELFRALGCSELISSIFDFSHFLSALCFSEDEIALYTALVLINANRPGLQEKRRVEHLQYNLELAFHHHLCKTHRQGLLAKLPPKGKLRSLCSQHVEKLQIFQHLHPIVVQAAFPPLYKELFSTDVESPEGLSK
From the text: NIH Molecular Libraries Probe Production Network [MLPCN] NIH Chemical Genomics Center [NCGC] MLPCN Grant: R03 DA026211-01 Assay Provider: Dan Littman, New York University Assay Overview: The retinoic acid-related orphan receptor (ROR) gamma is a transcription factor that has a central role in the differentiation of Th17 cells, a subset of T helper cells that secrete the inflammatory cytokines IL-17, IL-17F, and IL-22. Th17 cells have been implicated in graft versus host disease, autoimmune disease and asthma. ROR gamma is induced in naive T helper cells in the presence of TGF-beta combined with IL-6, IL-21, or IL-23, and thereafter directs the expression of the Th17 lineage cytokines. To study the mechanism of action of ROR gamma, an insect cell-based assay was screened. This Drosophila Schneider cell line was stably transfected with two vectors: a gene expressing a fusion of the Gal4 DNA binding domain and ROR gamma transactivation domain under the control of the metallothionine promoter and a Photinus luciferase reporter regulated by the Gal4 binding site enhancer, UAS. […] Small molecule inhibitors of ROR gamma activity are detected by a decrease in luciferase reporter activity.
Assay Protocol Summary: For screening, 600 cells in 4 uL/well were dispensed into white solid 1536-well plates (Grenier) using a solenoid-based dispenser. Following transfer of 23 nL compound or DMSO vehicle by a pin tool, the plates were incubated 1 hr at ambient temperature, and 1 uL/well copper sulfate (700 uM final concentration) was added. The plates were centrifuged 15 s at 1000 RPM and incubated 20 hr at ambient temperature. After addition of 1.5 uL Photinus luciferase detection reagent, the plates were incubated 10 min at ambient temperature and then read by an ViewLux (Perkin Elmer) to detect luminescence. Keywords: NIH Roadmap, MLPCN, MLI, MLSMR, qHTS, NCGC, qHTS, nuclear hormone receptor, retinoic acid-related orphan receptor, ROR gamma
Potency is the fitted concentration of half-maximal effect.

| Structure (SMILES) | Potency | activity change, negative = inhibition |
| --- | --- | --- |
| CC(Oc1ccccc1[N+](=O)[O-])C(=O)N/N=C/c1ccoc1 (centres undefined) | inactive | – |
| Cc1ccc(-c2cc(C(=O)N/N=C/C=C/c3ccccc3)n[nH]2)o1 | 7.08 µM (active) | – |
| Cc1cccc(NC(=O)Nc2nnc(-c3ccccc3)o2)c1 | inactive | – |
| Cc1cc2oc(=O)cc(CN3CCN(Cc4ccccc4)CC3)c2cc1C | inactive | – |
| Cc1cc(Cl)c2oc(C(=O)N(C)C(C)c3ccccn3)c(C)c2c1 (centres undefined) | inactive | – |
| Cc1ccc(F)c(NC(=O)CCOc2ccccc2C)c1 | inactive | – |
| CNC[C@H](CC1CCCCC1)NC[C@H](NCCC1CCCC1)[C@H](C)O | inactive | – |
| COCC(C)n1c(C)cc(C(=O)CSc2cc(C)c3ccccc3n2)c1C (centres undefined) | inactive | – |
| COc1ccc(OC)c(C(C)NC(=S)Nc2ccc(S(=O)(=O)Nc3ncccn3)cc2)c1 (centres undefined) | inactive | – |
| O=C(Nc1cccc(-c2nc3ccccc3[nH]2)c1)c1ccc(C(=O)Nc2cccc(-c3nc4ccccc4[nH]3)c2)cc1 | 2 µM (active) | – |
| O=C(NNC(=S)NC(=O)c1cn(-c2ccccc2)nc1-c1ccccc1)c1ccncc1 | 2.82 µM (active) | – |
| Cc1cc(NC(=O)c2ccco2)c(=O)n(Cc2c(F)cccc2Cl)c1 | inactive | – |
| CCc1nn(CCCC(=O)Nc2ccc(C)c(C)c2)c(=O)c2cc3occc3n12 | inactive | – |
| COc1cccc2cc(C(N)=O)/c(=N\NC(=O)c3ccccc3)oc12 | 7.08 µM (active) | – |
| CCOC(=O)c1cc(Sc2ccccc2N)cc(C(=O)OCC)n1 | inactive | – |
| COc1ccc(N2C(=O)CC(SC(C)C)C2=O)cc1 (centres undefined) | inactive | – |
| COc1cc(/C=N/NC(=O)c2cc(C)n(-c3ccc(F)cc3)c2C)cc(OC)c1O | inactive | – |
| N#Cc1cc([N+](=O)[O-])ccc1Oc1cccc(/C=N/NC(=O)c2ccc(Cl)cc2)c1 | inactive | – |
| COc1ccc(C(=O)NCc2nnc(SCC(=O)Nc3cccc(OC)c3)o2)cc1 | inactive | – |
| Nc1nnn(CC(=O)N/N=C/c2ccc(O)cc2)n1 | inactive | – |
| COCC1CCN(C(=O)C2CCC(=O)N(Cc3cccc(C(F)(F)F)c3)C2)CC1 (centres undefined) | inactive | – |
| CC(C)=N/N=C1/NC(=O)C(Cc2ccccc2)S1 (centres undefined) | 2.51 µM (active) | – |

| Structure (SMILES) | Potency | activity change, negative = inhibition |
| --- | --- | --- |
| COc1ccc(C(=O)Nc2ccc(CN3CCOCC3)cc2)cc1 | inactive | – |
| CC1CN(CC(=O)NC(C)c2ccccc2)CC(C)O1 (centres undefined) | inactive | – |
| CCS(=O)(=O)c1cc([N+](=O)[O-])c(Sc2ccccc2N)s1 | 7.94 µM (active) | – |
| Cc1ccc(N(CC(=O)NCC2CCCO2)C(=O)CNS(=O)(=O)c2ccc(Cl)cc2)cc1 (centres undefined) | inactive | – |
| CCC(CC)COC(=O)C1=C(C)NC(=O)NC1c1ccc([N+](=O)[O-])cc1 (centres undefined) | – | -0.183% [at 1.91 µM] (inactive) |
| O=C(Nc1ccccc1-c1ccccc1)c1ccccc1[N+](=O)[O-] | inactive | – |
| CCc1ccc(C(CNc2nc(C(F)(F)F)nc3ccccc23)N(C)C)cc1 (centres undefined) | inactive | – |
| N#Cc1ccccc1S(=O)(=O)N1CCN(C(=O)c2cc(-c3ccccc3)nn2-c2ccccc2)CC1 | inactive | – |
| NC(=O)CN1CCCC1c1ccc2c(c1)OCCO2 (centres undefined) | inactive | – |
| CCSc1ncc(Cl)c(C(=O)Nc2cc(C)ccc2C)n1 | inactive | – |
| CN(C)c1ccnc(Nc2ccc(F)cc2)c1C#N | inactive | – |
| O=C(NC1CC1)C(Cc1ccccc1)NS(=O)(=O)c1ccccc1F (centres undefined) | inactive | – |
| CC(NC(=O)CNC(=O)Cc1cccc2ccccc12)c1ccc(S(N)(=O)=O)cc1 (centres undefined) | inactive | – |
| COc1ccccc1CNc1ccnc(-c2c(C)noc2C)n1 | inactive | – |
| COc1ccc(OCc2cc(C(=O)N3CCCC3)no2)c2ccccc12 | inactive | – |
| CC(C)OC(=O)c1ccc(COc2ccc3ccc(=O)oc3c2)o1 | inactive | – |
| CCC1S/C(=N/N=C/c2ccco2)NC1=O (centres undefined) | 1.26 µM (active) | – |
| COc1ccccc1NC(=O)[C@H](COCc1ccccc1)NC(=O)OC(C)(C)C | inactive | – |
| Cc1ccc2cc3cc(C(=O)N4CCCCCC4)oc3nc2c1 | 10 µM (active) | – |
| CCOC(=O)c1c(-c2cccc(C)c2)csc1NC(=O)c1c(-c2ccccc2)noc1C | inactive | – |
| COc1ccc(N(C(=O)c2snc(C(N)=O)c2N)C(C(=O)NC2CCCC2)c2ccco2)cc1OC (centres undefined) | inactive | – |
| Cc1cccc(NC(=O)C2CCCN(C(=O)NCc3ccccc3)C2)c1C (centres undefined) | inactive | – |

| Structure (SMILES) | Potency | activity change, negative = inhibition |
| --- | --- | --- |
| COc1cccc(C(=O)N/N=C(\C)c2cccc(NC(=O)c3ccc(F)cc3)c2)c1OC | inactive | – |
| COc1ccc(CCC(C)N2CCc3ccccc3C2)cc1 (centres undefined) | inactive | – |
| C=CCn1c(CNS(=O)(=O)c2ccc(Br)cc2)nnc1SC | inactive | – |
| COc1ccc(CN2CN(C3CCCC3)CSC2=S)cc1 | 7.94 µM (active) | – |
| COc1ccc(C(=O)NC(=S)N2CCNC(=O)C2CC(=O)OC(C)C)cc1 (centres undefined) | 4.47 µM (active) | – |
| CCNc1ncc2ncc(=O)n(CCc3ccccc3)c2n1 | inactive | – |
| CC1=NN(C(=O)CCc2ccccc2O)C(O)(C(F)(F)F)C1 (centres undefined) | 8.91 µM (active) | – |
| COc1cccc(CNC(=O)CCCC(=O)Nc2cccc([N+](=O)[O-])c2)c1 | inactive | – |
| COC(=O)C1(C)CC1(c1ccccc1)c1ccccc1 (centres undefined) | inactive | – |
| C/C(=N\NC(=O)NC1CCCCC1)c1ccc(OC(F)F)cc1OC(F)F | inactive | – |
| CCN(CC)CCCNC(=O)c1cc2c(=O)[nH]c3ccc(C)cc3c2s1 | inactive | – |
| COc1ccc(-c2nc3c(s2)CCc2onc(-c4ccc(OC)cc4)c2-3)cc1 | inactive | – |
| O=C(N/N=C/c1ccc(OCc2ccccc2)cc1)c1ccc(O)cc1 | 8.91 µM (active) | – |
| CN(C)CCCn1c(SCc2ccc(Cl)cc2)nnc1-c1ccncc1 | inactive | – |
| CCOC(=O)c1c(C)[nH]c(C)c1S(=O)(=O)NCCCc1ccco1 | inactive | – |
| CCc1nc(N2CCN(C(C)=O)CC2)c2c3c(sc2n1)CCCC3 | inactive | – |
| CN(Cc1c(F)cccc1Cl)S(=O)(=O)c1cccs1 | inactive | – |
| COc1ccccc1NC(=S)NC(=O)C(C)C | 5.01 µM (active) | – |
| Cc1ccc(OCCCC(=O)Nc2ccc(N3CCOCC3)cc2)cc1 | inactive | – |
| COC1=C(N2CCOCC2)C(=O)c2ccccc2C1=O | inactive | – |
